Measurements: the supplement of paper PMC6555819

Experiments:
Assay in all cases: PBM binding z-score (relative to random genomic background probes); higher = stronger binding; sequences stand for … in GC…GCGATTGACAGCGTAGAATGAAGG
[1] = test system: PPARg:RXRa DBDmut IVT, anti-RXR (DBD mutation: RXRa K156A/R161A, NR concentration 270 nM, RXRa partner concentration 90 nM)
How it was run: (§1)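 On custom Agilent 4×180K arrays, double-stranded probes with 34-nt variable regions carried direct-repeat seeds, single-nucleotide variants, half-site ablations or random human genomic background. Ligand-free nuclear receptor dimers were applied for 1 h, and binding was read with antibodies against each partner (one per run). Binding z-scores come from regression-normalized fluorescence, with the random background probes as reference.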

[2] = test system: PPARg:RXRa IVT, anti-PPARg (NR concentration 270 nM, RXRa partner concentration 90 nM)
How it was run: as §1

[3] = test system: PPARg DBDmut:RXRa IVT, anti-PPARg (DBD mutation: PPARg1 K132A/R137A, NR concentration 270 nM, RXRa partner concentration 90 nM)
How it was run: as §1

[4] = test system: PPARg DBDmut IVT, anti-PPARg (DBD mutation: PPARg1 K132A/R137A, NR concentration 270 nM)
How it was run: as §1

[5] = test system: PPARg homodimer (NR concentration 180 nM)
How it was run: as §1

[6] = test system: PXR:RXRa (NR concentration 270 nM, RXRa partner concentration 90 nM)
How it was run: as §1

[7] = test system: PXR homodimer (NR concentration 270 nM)
How it was run: as §1

[8] = test system: RARa:RXR (NR concentration 270 nM, RXRa partner concentration 90 nM)
How it was run: as §1

[9] = test system: RARa homodimer (NR concentration 270 nM)
How it was run: as §1

[10] = test system: RARb:RXRa (NR concentration 270 nM, RXRa partner concentration 90 nM)
How it was run: as §1

[11] = test system: RARb homodimer (NR concentration 270 nM)
How it was run: as §1

[12] = test system: RARg:RXRa (NR concentration 270 nM, RXRa partner concentration 90 nM)
How it was run: as §1

[13] = test system: RARg homodimer (NR concentration 270 nM)
How it was run: as §1

[14] = test system: RXRa DBDmut IVT, anti-RXR (DBD mutation: RXRa K156A/R161A, NR concentration 90 nM)
How it was run: as §1

[15] = test system: RXRa homodimer (NR concentration 180 nM)
How it was run: as §1

[16] = test system: THRa:RXRa (NR concentration 90 nM, RXRa partner concentration 90 nM)
How it was run: as §1

[17] = test system: THRa homodimer (NR concentration 90 nM)
How it was run: as §1

[18] = test system: VDR homodimer (NR concentration 270 nM)
How it was run: as §1

Sequence | PBM binding z-score [1] | PBM binding z-score [2] | PBM binding z-score [3] | PBM binding z-score [4] | PBM binding z-score [5] | PBM binding z-score [6] | PBM binding z-score [7] | PBM binding z-score [8] | PBM binding z-score [9] | PBM binding z-score [10] | PBM binding z-score [11] | PBM binding z-score [12] | PBM binding z-score [13] | PBM binding z-score [14] | PBM binding z-score [15] | PBM binding z-score [16] | PBM binding z-score [17] | PBM binding z-score [18]
TCTAGCAGGCCAGAGGGTCACTCATGAGGTACGG | 0.668 | 1.02 | -0.735 | -1.14 | 0.486 | 1.64 | -0.579 | 2.5 | -0.79 | 2.24 | 2.62 | 2.59 | 2.22 | -0.0474 | 2.55 | 1.59 | -0.102 | 0.736
CTACCAAGGTGAACAAGGTGGTTGATTACTATTC | 2.63 | 2.27 | 0.24 | -0.57 | 0.187 | 0.111 | 0.0854 | 0.44 | 0.0119 | 1.43 | 0.848 | 0.716 | 0.76 | 0.305 | 0.617 | 1.7 | 0.798 | -0.122
ACAGACAGGTGATGAAGGTAACACAGGCTATCAT | 0.127 | 0.744 | 0.824 | 0.414 | 0.26 | -0.00388 | 0.386 | 0.0316 | 0.746 | 0.493 | 0.929 | 0.674 | 0.747 | -0.108 | 0.817 | 0.695 | 0.246 | 0.22
AGAATGAGGTTAGTAAGATCAGGGAATTGCGGTC | 2.97 | 2.49 | 0.854 | -0.148 | 0.454 | 0.1 | 0.333 | 0.331 | 0.721 | 1.22 | 0.918 | 0.607 | 0.689 | 0.175 | 0.741 | 1.33 | 0.245 | 0.435
CTACCAAGGTGAACAAGGTAGTTGATTACTATTC | 2.65 | 2.48 | 0.56 | 0.814 | 0.0631 | 0.0464 | -0.0276 | 0.456 | -0.151 | 1.53 | 0.762 | 0.87 | 0.957 | 0.172 | 0.815 | 1.75 | 0.665 | -0.336
TCTGCTAGGCCAACGATGGTCAGCTAATCTGCTA | 1.09 | 0.619 | -0.0832 | -1.02 | -1.45 | -0.538 | -1.31 | -0.793 | -1.04 | 0.786 | 0.00128 | -0.269 | 0.329 | -0.26 | -0.518 | -0.441 | -1.26 | -1.49
TCACATAGGTAAACAGGTGAAAGTCCGTAAGTTA | 2.55 | 2.23 | 0.587 | 0.655 | 1.1 | 0.542 | 0.449 | 0.976 | -0.0341 | 0.847 | 0.832 | 0.608 | 0.415 | 0.731 | 1.12 | 0.714 | 0.454 | 0.318
AACGAAAGGTCGTGAGGTGAGTATACAGAAAGGC | 0.775 | 2.28 | 0.36 | 0.0984 | 1.96 | 3.37 | 0.132 | 4.22 | 0.704 | 4.04 | 3.14 | 4.62 | 3.99 | 1.68 | 5.2 | 3.55 | 1.33 | 0.812
CAAACTAGGTCACCGGAAGGTTAAAGTCCGCATG | 8.22 | 9.06 | 2.44 | 1.44 | 3.7 | 3.98 | 0.858 | 5.18 | 0.971 | 4.78 | 4.56 | 6.51 | 5.79 | 2.08 | 4.2 | 3.84 | 2.36 | 1.28
CGTCCTAGGTCAAGGTCAGTGAAAGAGACTCGAA | 3.53 | 4.08 | 0.311 | 0.279 | 3.52 | 3.4 | 0.941 | 4.02 | 1.1 | 5.01 | 4.34 | 5.41 | 6.43 | 2.02 | 4.55 | 3.82 | 2.95 | 1.93
CCTAGTTGGTCAAGGTTACACACGCTATAGGTAC | 1.65 | 2.24 | 1.11 | 1.66 | 2.04 | 1.19 | 1.09 | 1.6 | 1.63 | 1.99 | 2.15 | 1.49 | 1.86 | 1.24 | 1.48 | 2.16 | 1.78 | 1.42
CATACAGGGTCAGGTAGGCCAGAGTAGGGACGGC | 0.321 | 2.48 | 0.416 | 0.457 | 1.75 | 2.23 | 0.241 | 3.46 | 0.612 | 3.73 | 3 | 4.2 | 4.14 | 0.816 | 4.12 | 2.93 | 0.964 | 1.14
CAAACTAGGTCAAAGGTAAAAGTCGAGCCAACCA | 8.99 | 9.08 | 2.75 | 1.05 | 2.75 | 3.48 | -0.123 | 5.33 | 0.696 | 4.21 | 2.87 | 5.02 | 4.78 | 2.02 | 5.74 | 3.26 | 0.692 | 0.479
ATCTCTAGGTAAAGTTCAGTGGAAGATCGATAGA | 2.46 | 2.61 | 1.21 | 1.71 | 1.29 | 2.07 | 1.8 | 1.44 | 1.81 | 2.86 | 2.55 | 2.03 | 2.47 | 1.74 | 1.11 | 1.3 | 0.319 | 2.23
AGAATGAGGTTATGATCAGGGAAACAGAATACAT | 1.69 | 2.07 | 1.68 | 0.713 | 0.605 | 1.02 | 0.186 | 1.6 | 0.566 | 1.42 | 0.715 | 1.74 | 1.11 | 1.02 | 2.16 | 2.44 | 0.714 | 0.317
TCATATCGGTAAACAGGTGAAAGTCCGTAAGTTA | 2.55 | 2.3 | 0.278 | 0.853 | 0.999 | 0.657 | 0.286 | 0.933 | 1.19 | 0.764 | 0.664 | 0.475 | 0.211 | 1.26 | 0.834 | 0.552 | 0.248 | 0.533
